The source of these data is PubChem BioAssay (Tox21).

The nature of test [1]: Nuclear factor erythroid 2-related factor 2/antioxidant responsive element (Nrf2/ARE) small molecule agonists: qHTS cell viability counter screen in human keratinocytes (AID 1919968; active means well fitted curve in the direction sought with a large enough effect in the repeat runs; an effect the other way counts as inactive or inconclusive; further: nearly all actives have a fitted effect of over 55% in size; further: potency means the concentration at half of the fitted maximal effect). The following applies: KeratinoSens HaCaT ARE cells viability, CellTiter-Fluor, 24 h; series mostly up to 92.4 µM. The procedure, abridged:
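KeratinoSens cells (HaCaT keratinocytes stably carrying an ARE-luciferase reporter) were seeded at 1,500 cells/well and rested 5 h at 37 C/5% CO2. They were then exposed to compounds in DMSO for 23 h. Viability was read by CellTiter-Fluor fluorescence after 1 h.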
On the technique in general: Quantitative high-throughput screening tests each substance at several concentrations.

The nature of test [2]: Nuclear factor erythroid 2-related factor 2/antioxidant responsive element (Nrf2/ARE) small molecule agonists: luciferase reporter gene qHTS assay in human keratinocytes (AID 1919969). Further: nearly all actives have a fitted effect of over 35% in size. Further: potency means the concentration at half of the fitted maximal effect. Particulars: KeratinoSens HaCaT ARE-luciferase, luminescence, 24 h; series mostly up to 92.4 µM.
Test [3] addresses KiSS-1 receptor (Homo sapiens) (UniProt Q969F8). In words: Human kisspeptin (KISS1R) small molecule agonists, calcium flux assay in KISS1R-HEK293 cells (AID 1920064; active means well fitted curve in the direction sought with a large enough effect in the repeat runs; an effect the other way counts as inactive or inconclusive). The following applies: KISS1R-HEK293, calcium flux fluorescence, agonist; series mostly up to 76.8 µM. The method, boiled down:
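HEK293 cells stably expressing human KISS1R were plated 18 h at 37 °C, loaded with calcium dye for 1 h at 37 °C, then given compound by pin tool. Fluorescence (Ex/Em 480/540) was read kinetically for 3 min.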
A general note: Calcium assays in cells follow changes in intracellular calcium, usually with a dye or a luminescent sensor.

Test [4] is described as follows: G protein-coupled receptor (GPCR) small molecule agonists, calcium flux assay: HEK293 wild type cell line counter screen (AID 1920065). The following applies: HEK293 WT calcium flux, fluorescence, agonist mode; series mostly up to 57.6 µM. The procedure, abridged:
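Cells were plated and cultured 18 h at 37 C/5% CO2, then loaded with calcium dye for 1 h at 37 C. Compounds in DMSO were pin-transferred in agonist mode, and fluorescence (Ex/Em 480/540) was read kinetically for 3 min at 1 s intervals.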

The nature of test [5]: p53 small molecule agonists, cell-based qHTS assay with human liver microsomes (AID 1963577). Particulars: HCT-116 p53RE-bla with human liver microsomes, ratio, 16 h; series mostly up to 66 µM. The method, boiled down: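 p53RE-bla reporter cells were pre-incubated 5 h at 37 C, then treated with compounds plus human liver microsomes (0.5 mg/mL final) and NADPH (0.5 mg/mL final) for 16 h at 37 C. Beta-lactamase activity was read by LiveBLAzer fluorescence after 2 h at room temperature.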

Test [6] can be described thus: p53 small molecule agonists, cell-based qHTS assay with rat liver microsomes (AID 1963578). Particulars: HCT-116 p53RE-bla, beta-lactamase ratio, 16 h; series mostly up to 66 µM. The method, boiled down:
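p53RE-bla cells were exposed to compounds together with rat liver microsomes (0.5 mg/mL final) and NADPH (0.5 mg/mL final) for 16 h at 37 C, then read by LiveBLAzer beta-lactamase fluorescence after 2 h at room temperature.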

Test [7] is described as follows: p53 small molecule agonists, cell-based qHTS assay with human liver microsomes: qHTS cell viability counter screen (AID 1963579). Further: nearly all actives have a fitted effect of over 45% in size. The following applies: p53RE-bla HCT-116 viability, ATP luminescence, 16 h, HLM; series mostly up to 66 µM. The procedure, abridged: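 p53RE-bla cells (4,000/well) were pre-incubated 5 h at 37 C, then given compounds in DMSO plus human liver microsomes (0.5 mg/mL final) and NADPH (0.5 mg/mL final) for 16 h at 37 C. Viability was read by CellTiter-Glo luminescence.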

Test [8] in a line: p53 small molecule agonists, cell-based qHTS assay with rat liver microsomes: qHTS cell viability counter screen (AID 1963580). Further: nearly all actives have a fitted effect of over 45% in size. Further: potency means the concentration at half of the fitted maximal effect. The following applies: p53RE-bla HCT-116 + rat microsomes, ATP viability, 16 h; series mostly up to 66 µM. The method, boiled down: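 p53RE-bla HCT-116 cells were exposed 16 h at 37 C to compounds with rat liver microsomes (0.5 mg/mL) and NADPH (0.5 mg/mL). Viability was measured in the same wells as ATP content by CellTiter-Glo luminescence.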

Test [9] in a line: p53 small molecule agonists, cell-based qHTS assay: qHTS cell viability counter screen (AID 1963581). Further: nearly all actives have a fitted effect of over 45% in size. Particulars: p53RE-bla HCT-116 viability, ATP luminescence, 16 h; series mostly up to 66 µM. The procedure, abridged: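 p53RE-bla HCT-116 cells were exposed to compounds for 16 h at 37 C; after the beta-lactamase FRET read in the same wells, CellTiter-Glo was added and luminescence (intracellular ATP) read after 30 min at room temperature.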

Test [10] in a line: p53 small molecule agonists, cell-based qHTS assay (AID 1963582; active means well fitted activation curve with a large enough effect in the signal ratio in the repeat runs, not every such curve was filed as active; the % refers to the signal ratio). The following applies: HCT-116 p53RE-bla reporter, beta-lactamase FRET ratio, 16 h; series mostly up to 66 µM. The procedure, abridged:
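p53RE-bla beta-lactamase reporter cells rested 5 h at 37 C/5% CO2, then received compounds in DMSO by pin transfer and were incubated 16 h at 37 C. LiveBLAzer B/G FRET substrate was loaded for 2 h at room temperature before fluorescence reading.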

The nature of test [11]: cAMP Responsive Elements (CRE) small molecule agonists, cell-based qHTS assay (AID 1963590). The following applies: CRE-bla HEK293T, beta-lactamase FRET ratio, 3 h; series mostly up to 92.4 µM. The procedure, abridged: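 CRE-bla HEK 293T cells in DMEM with 10% dialyzed FBS, NEAA, pyruvate and 25 mM HEPES were plated 18 h at 37 C/5% CO2, then exposed to compounds in DMSO for 3 h before LiveBLAzer B/G FRET substrate addition.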

The nature of test [12]: cAMP Responsive Elements (CRE) small molecule antagonists, cell-based qHTS assay (AID 1963591; active means well fitted inhibition curve with a large enough effect in the signal ratio in the repeat runs, not every such curve was filed as active; the % refers to the signal ratio). Particulars: CRE-bla HEK293T, beta-lactamase FRET ratio; series mostly up to 92.4 µM. The procedure, abridged:
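CRE-bla HEK293T cells were plated 18 h at 37 °C/5% CO2, pinned with compound in DMSO, then stimulated with NKH477 at 0.25 uM final for 3 h. LiveBLAzer B/G FRET substrate was added and plates incubated 2 h at room temperature.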

Test [13] has as its target Beta-2 adrenergic receptor (Homo sapiens) (UniProt P07550). Briefly: Adrenergic beta2 receptor (ADRB2) small molecule antagonists, cell-based qHTS assay (AID 1963592). Further: nearly all actives have a fitted effect of over 50% in size. The following applies: CHO-ADRB2 cells, isoproterenol-stimulated cAMP HTRF ratio, 0.5 h; series mostly up to 92.4 µM. The procedure, abridged:
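Cells (CHO, stable ADRB2 overexpression) incubated 18-20hr at 37C; compounds added from DMSO; agonist mix (1nM isoproterenol, 100uM IBMX, 25uM Ro-20-1724) added; 0.5hr RT; d2-cAMP and anti-cAMP-cryptate added; 1hr RT; 665/615 nm read.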

Test [14] shares this target. In words: Adrenergic beta2 receptor (ADRB2) small molecule agonists, cell-based qHTS assay (AID 1963593).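 Further: CHO cells stably overexpressing human ADRB2.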 Particulars: CHO-ADRB2 cells, cAMP HTRF, 30 min; series mostly up to 92.4 µM. The procedure, abridged: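 CHO cells stably over-expressing ADRB2 were plated overnight at 37C, then dosed with compounds plus a stimulation mix containing 100uM IBMX and 25uM Ro-20-1724 for 0.5hr at room temperature. cAMP was measured by HTRF competition, 1hr.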

The target of test [15] is D(2) dopamine receptor (Homo sapiens) (UniProt P14416). Briefly: Dopamine D2 receptor (DRD2) small molecule agonists, cell-based qHTS assay (AID 1963594). Further: nearly all actives have a fitted effect of over 35% in size. Particulars: HEK293-DRD2 cAMP HTRF, agonist mode, 30 min; series mostly up to 92.4 µM. The method, boiled down: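 HEK293 cells stably expressing human DRD2, pre-treated with PDE inhibitor Ro20-1724 (0.1 mM final) and compound 10 min at room temperature, then stimulated with NKH477 (200nM […]) for 30 min. cAMP read by HTRF (665/620 nm).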

For test [16] the target is unchanged. Briefly: Dopamine D2 receptor (DRD2) small molecule antagonists, cell-based qHTS assay (AID 1963595; active means well fitted inhibition curve with a large enough effect in the signal ratio in the repeat runs, with a control signal flat; the % refers to the signal ratio; further: potency means the concentration at half of the fitted maximal effect). The following applies: HEK293-DRD2 cAMP HTRF antagonist mode; series mostly up to 92.4 µM. The procedure, abridged:
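HEK293 cells stably expressing DRD2 were preincubated with 0.1 mM Ro20-1724, then with compound for 10 min at room temperature. Cells were stimulated with 200 nM NKH477 plus 12 nM quinpirole for 30 min, and cAMP was read by HTRF.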

For test [17], the target named is 5-hydroxytryptamine receptor 2A (Homo sapiens) (UniProt P28223). In words: 5-hydroxytryptamine receptor 2A (HTR2A) small molecule agonists, cell-based qHTS assay (AID 1963587). Further: nearly all actives have a fitted effect of over 30% in size. Particulars: HTR2A-CHO cells, calcium flux fluorescence, agonist mode; series mostly up to 76.8 µM. The method, boiled down: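 CHO cells stably expressing human HTR2A, plated 18 h, loaded with calcium dye 1 h at 37 C. Agonist mode: compounds added and intracellular calcium fluorescence recorded kinetically for 2 min at 1 sec intervals.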

Test [18] addresses Muscarinic acetylcholine receptor M1 (Homo sapiens) (UniProt P11229). In words: Cholinergic receptor muscarinic 1 (CHRM1) small molecule antagonists, cell-based qHTS assay (AID 1963588). Further: nearly all actives have a fitted effect of over 40% in size. Further: potency means the concentration at half of the fitted maximal effect. Particulars: CHRM1-CHO antagonist mode, calcium flux fluorescence; series mostly up to 61.5 µM. The procedure, abridged:
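CHRM1-CHO calcium-flux assay, antagonist mode. Cells were seeded 18 h, dye-loaded 1 h at 37 C and given compound for 5 min at RT, then acetylcholine was added at 50nM. FDSS fluorescence was read 3 min; 15 concentrations, three runs.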

Test [19] has the same target. Briefly: Cholinergic receptor muscarinic 1 (CHRM1) small molecule agonists, cell-based qHTS assay (AID 1963589). Further: nearly all actives have a fitted effect of over 35% in size. Particulars: CHRM1-CHO cells, agonist mode, calcium flux fluorescence; series mostly up to 76.8 µM. The method, boiled down:
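CHO cells stably expressing human CHRM1, seeded 18 h at 37 C/5% CO2, dye-loaded 1 h at 37 C, then given compound in agonist mode; intracellular calcium fluorescence read kinetically at 1 s intervals. Fifteen concentrations, three independent runs.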

The target of test [20] is 5-hydroxytryptamine receptor 2A (Homo sapiens) (UniProt P28223). In words: 5-hydroxytryptamine receptor 2A (HTR2A) small molecule antagonists, cell-based qHTS assay (AID 1963586). Further: nearly all actives have a fitted effect of over 45% in size. Further: potency means the concentration at half of the fitted maximal effect. Particulars: HTR2A-CHO cells, DOI-induced calcium flux, fluorescence; series mostly up to 61.5 µM. The procedure, abridged: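 Antagonist-mode intracellular calcium assay: DOI (4 nM) added after 5 min compound pre-incubation at room temperature to dye-loaded HTR2A-CHO cells. Fluorescence followed for 3 min, sampled every second.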

The structures appear in SMILES notation. A number with no mark means an inactive call. Results filed as inconclusive are left out. Calls of active or inactive are those of the source. Unless noted, the call rests on the fitted dose curve.
On the % scale 0 is the no-effect control and ±100 the full control effect.

D(2) dopamine receptor (Homo sapiens), sequence (P14416 whole entry, looked up): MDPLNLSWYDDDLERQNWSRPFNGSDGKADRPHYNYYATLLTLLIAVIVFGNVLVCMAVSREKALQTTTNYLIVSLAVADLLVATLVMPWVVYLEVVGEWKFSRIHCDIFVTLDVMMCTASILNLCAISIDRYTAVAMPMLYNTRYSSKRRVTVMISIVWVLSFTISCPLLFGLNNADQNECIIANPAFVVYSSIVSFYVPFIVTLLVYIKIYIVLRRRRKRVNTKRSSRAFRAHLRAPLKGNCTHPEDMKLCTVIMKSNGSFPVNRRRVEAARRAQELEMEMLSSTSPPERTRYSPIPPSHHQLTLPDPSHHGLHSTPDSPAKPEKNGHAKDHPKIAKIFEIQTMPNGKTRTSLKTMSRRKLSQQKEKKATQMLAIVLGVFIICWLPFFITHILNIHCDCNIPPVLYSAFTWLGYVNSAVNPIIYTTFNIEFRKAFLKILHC
KiSS-1 receptor (Homo sapiens), sequence (Q969F8 whole entry, looked up): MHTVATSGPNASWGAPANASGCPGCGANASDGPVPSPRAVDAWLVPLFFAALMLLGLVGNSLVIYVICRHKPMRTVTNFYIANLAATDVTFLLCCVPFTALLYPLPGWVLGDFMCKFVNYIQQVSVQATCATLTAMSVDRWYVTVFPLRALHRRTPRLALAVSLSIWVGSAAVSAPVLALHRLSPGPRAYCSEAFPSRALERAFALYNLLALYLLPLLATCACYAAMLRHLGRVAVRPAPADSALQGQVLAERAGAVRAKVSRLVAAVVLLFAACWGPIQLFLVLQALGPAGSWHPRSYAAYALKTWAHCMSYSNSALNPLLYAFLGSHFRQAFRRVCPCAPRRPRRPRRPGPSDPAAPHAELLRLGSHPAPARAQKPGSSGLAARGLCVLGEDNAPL
Beta-2 adrenergic receptor (Homo sapiens), sequence (P07550 whole entry, looked up): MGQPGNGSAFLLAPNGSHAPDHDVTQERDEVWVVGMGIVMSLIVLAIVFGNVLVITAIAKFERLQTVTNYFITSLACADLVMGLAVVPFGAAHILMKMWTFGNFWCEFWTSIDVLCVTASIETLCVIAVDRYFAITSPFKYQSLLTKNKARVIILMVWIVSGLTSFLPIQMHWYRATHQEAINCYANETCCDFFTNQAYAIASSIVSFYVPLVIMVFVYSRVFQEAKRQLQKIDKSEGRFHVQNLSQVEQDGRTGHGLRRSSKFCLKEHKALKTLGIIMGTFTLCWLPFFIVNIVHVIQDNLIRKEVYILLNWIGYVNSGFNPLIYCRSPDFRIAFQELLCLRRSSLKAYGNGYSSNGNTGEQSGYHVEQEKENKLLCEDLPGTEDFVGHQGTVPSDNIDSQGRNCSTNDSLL
5-hydroxytryptamine receptor 2A (Homo sapiens), sequence (P28223 whole entry, looked up): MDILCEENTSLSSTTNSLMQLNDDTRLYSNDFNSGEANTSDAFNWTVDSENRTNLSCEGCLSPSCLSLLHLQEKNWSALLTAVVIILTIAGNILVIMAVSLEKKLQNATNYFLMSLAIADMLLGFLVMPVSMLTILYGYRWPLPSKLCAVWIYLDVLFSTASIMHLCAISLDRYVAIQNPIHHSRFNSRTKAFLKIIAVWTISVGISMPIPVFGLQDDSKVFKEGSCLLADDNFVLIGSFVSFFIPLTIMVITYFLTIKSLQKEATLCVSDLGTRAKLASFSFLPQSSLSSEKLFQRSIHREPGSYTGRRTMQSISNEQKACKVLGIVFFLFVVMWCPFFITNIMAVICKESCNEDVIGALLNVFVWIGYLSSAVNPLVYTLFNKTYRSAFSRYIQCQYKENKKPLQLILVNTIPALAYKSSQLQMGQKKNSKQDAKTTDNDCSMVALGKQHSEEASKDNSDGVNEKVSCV
Muscarinic acetylcholine receptor M1 (Homo sapiens), sequence (P11229 whole entry, looked up): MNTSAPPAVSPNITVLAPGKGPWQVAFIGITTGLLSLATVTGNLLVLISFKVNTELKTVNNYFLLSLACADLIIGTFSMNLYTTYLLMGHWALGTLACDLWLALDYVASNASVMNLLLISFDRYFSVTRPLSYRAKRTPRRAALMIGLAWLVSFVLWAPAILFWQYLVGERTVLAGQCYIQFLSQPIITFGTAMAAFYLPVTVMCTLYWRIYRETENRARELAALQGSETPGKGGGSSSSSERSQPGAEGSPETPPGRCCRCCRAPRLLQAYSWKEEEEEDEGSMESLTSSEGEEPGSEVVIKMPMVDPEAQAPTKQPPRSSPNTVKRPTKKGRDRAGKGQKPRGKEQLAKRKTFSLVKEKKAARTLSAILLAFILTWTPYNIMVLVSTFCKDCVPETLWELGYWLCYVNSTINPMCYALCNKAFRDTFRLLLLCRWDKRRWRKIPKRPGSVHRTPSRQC

With `COc1ccc(C(=O)N2CCCC2=O)cc1`, the Potency entry in test [1], in test [2], in test [3], in test [4], in test [5] and in test [6] was “inactive” in each case. Moreover, the Potency result in test [7], in test [8], in test [9], in test [10], in test [11] and in test [12] was “inactive” in each case. Also, the Potency entry in test [13], in test [14], in [15] and in [16] was “inactive” throughout.

For `CCOC(C(=O)OCCN(C)C)(c1ccccc1)c1ccccc1`, the Potency entry in [1], in test [2], in test [3], in test [4], in test [6] and in test [7] was “inactive” in each case. Besides, the Potency entry in [8], in test [9], in test [10], in test [17], in test [19] and in test [11] was “inactive” throughout. Further, the Potency entry in [12], in test [13] and in test [16] was “inactive” in each case. For the same compound, the Potency in test [18] was 2.31 µM (active).

For `CC(C)CC(C)Nc1ccc(Nc2ccccc2)cc1` (stereo unspecified), the Potency was 53.5 µM (active) in [1], 23.9 µM (active) in test [2] and 45 µM (active) in [8]. For the same compound, the Potency entry in test [3], in [4], in test [7], in test [9], in test [17] and in test [19] was “inactive” throughout.

As for `CC(C)(C)NCC(O)c1cc(Cl)c(N)c(C(F)(F)F)c1` (stereo unspecified), the Potency result in [1], in test [2], in test [3], in test [5], in [6] and in test [7] was “inactive” in each case. The Potency result in [8], in test [10], in [20], in test [17], in test [18] and in test [19] was “inactive” each time. In addition, the Potency result in [12] and in test [15] was “inactive” throughout. Also, in test [16], the Potency is 0.0084 µM (active).

`Clc1c(Cl)c(Cl)c(Cl)c(Cl)c1Cl`: the activity change, negative = cytotoxicity in test [1] was 1.8% [at 8.39 µM]; in test [7] it was -8.08% [at 5.99 µM]; in [8], 3.81% [at 5.99 µM]; in [9], 19.3% [at 5.99 µM]. In test [2], the activity, positive = activation is 1.26% [at 8.39 µM]. Further, the activation in test [4] is 0.0562% [at 5.23 µM]; in test [5], -0.641% [at 5.99 µM]; in test [6], -0.077% [at 5.99 µM]; in test [17], -3.36% [at 7.02 µM]; in [11] it was 0.371% [at 8.39 µM]; in test [14], 15.9% [at 8.39 µM]. For the same compound, in test [15], the activation is -1.37% [at 8.39 µM]. Also, the activity, negative = inhibition in test [20] was 3.79% [at 5.62 µM]; in test [18] it was 4.33% [at 5.58 µM]. The activity change, negative = inhibition in test [12] was -9.17% [at 8.39 µM]; in [13] it was -5.22% [at 8.39 µM]; in test [16] it was -2.06% [at 8.38 µM].

Regarding `CCC(=O)C(CCN(C)C)(c1ccccc1)c1ccccc1`, the Potency entry in test [1], in test [2], in [3], in [5], in test [6] and in test [7] was “inactive” each time. For the same compound, the Potency entry in [10], in test [17], in test [19], in test [14], in test [15] and in test [16] was “inactive” throughout. Also, the Potency in test [20] is 16.3 µM (active).
